Bioassay records as filed in PubChem.
This is one part of a sample in which hits are shown more often than they occur.
Tgondii IFNg = inhibitors of Toxoplasma gondii growth with IFN-gamma; Toxoplasma gondii growth in IFN-gamma-treated host cells; hits give low values; activity change, negative = inhibition, % (concentration not given with the values); 69,000 compounds, 3.8% hits; in the data active = activity change below about -70%, passing the limit was not always enough;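 note: host cells are HeLa cells infected with Toxoplasma gondii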
Active calls of the source: *; i = inactive; ! = a repeat was not active.

SMILES	Tgondii IFNg
Cc1nnsc1C(=O)N(Cc1ccccc1)C(C)C	-6
O=C(Nc1cc(C(F)(F)F)cc(C(F)(F)F)c1)NC1CCc2ccccc2O1 (configuration not stated)	-82*
COc1ccccc1NC(=O)N1C[C@H]2[C@@H](c3ccccc31)[C@@H](CO)N2Cc1ccc2c(c1)OCO2	2
Cc1nc(-c2ccc(Cl)cc2)sc1CCNS(=O)(=O)c1ccccc1F	-72*
Cc1cccc2c(CC(C)NC(=O)c3cccc(Cn4cccn4)c3)c[nH]c12 (configuration not stated)	22
CC(C)CCNC(=O)c1nc(-c2cccc(F)c2)n2c1CCCCC2	-42
COCCC(=O)c1cc(-c2cn(-c3nccs3)c(C)n2)n2ccccc12	133
COc1ccc(-c2nc(CNS(=O)(=O)c3ccc(C)cc3C)c(C)o2)cc1	9
COCc1nnn2c1CN(Cc1c(C)noc1C)CCC2	-11
Cc1cc(C)c2c(n1)sc1c(=O)n(N)c(C)nc12	-22
COC(=O)c1ccc(CSc2nnc(-c3ccccc3)o2)o1	7
Cc1ccc(C(=O)NCCc2sc(-c3ccc(Cl)cc3)nc2C)cc1	-82*
C[C@]12CCC(=O)C=C1CC[C@@H]1[C@@H]2CC[C@@]2(C)[C@H]1CC[C@]2(O)C(=O)CO	3
O=C(C[C@@H]1CC[C@@H]2NC[C@@H](O)COC[C@H]2O1)Nc1nccs1	15
CC(C)(C(=O)N1CCC(Nc2nc3c(c(=O)[nH]2)CCCC3)CC1)c1ccc(Cl)cc1	-101*
Cc1ccc(NC(=O)N2CCC3(CC2)Nc2cc(F)ccc2-n2cccc23)cc1	i
CC(C)Nc1ncc(-c2nccn2Cc2ccc(F)c(F)c2)cn1	-46
CCc1ccc(C(=O)Nc2ccc3c(c2)CCC(=O)N3CCOC)cc1	-74*
CCOCc1noc2c1CN(Cc1ccoc1)CC2	-8
Cc1[nH]c2ccccc2c1C(=O)N1CCCC1c1ccc(C(=O)N2CCN(C)CC2)cn1 (configuration not stated)	0
CCN1CCc2onc(CN3CCCC3)c2C1	-3
Cc1nc(CCNC2CCN(S(C)(=O)=O)CC2)nc2c1CCCC2	2
O=C(Nc1cc(C(F)(F)F)cc(C(F)(F)F)c1)c1csc(-c2ccc(Cl)cc2)c1	48
N#Cc1cccc(CN2CC[C@@H]3[C@H]2CCN3C(=O)c2cscn2)c1	5
O=C(c1cc2cccnc2n(Cc2ccccc2F)c1=O)N1CCN(c2ccccc2F)CC1	36
SMILES	Tgondii IFNg
COc1ccccc1CNC1=NCCNC12CCN(S(=O)(=O)c1cccs1)CC2	21
Cc1onc(-c2ccccc2Cl)c1C(=O)N1CCC2(CN(C)C(=O)O2)C1 (configuration not stated)	2
CC(C)CN1Cc2cccc(C(=O)N[C@H](C)Cn3nnc4ccccc43)c2C1=O	-34
COc1ccc(-c2ncc(Cl)cn2)c2ccc(C)nc12	-38
Cc1cccc(N2CC3(CCN(C(=O)c4cnc5ccccc5c4)C3)CC2=O)c1 (configuration not stated)	-63
Cc1ccc(S(=O)(=O)N2CC[C@@H]3[C@@H](CO)Nc4ccc(-c5cccc(C(=O)N(C)C)c5)cc4[C@@H]32)cc1	-70
Cc1cccc2oc(CNC(=O)CSCc3ccccc3Cl)nc12	-3
O=C(CCn1cnc2ccccc21)N1CC[C@@H](c2ccccc2)[C@H](O)C1	-10
COc1ccc(C2(CNCc3cc(-c4ccc(Cl)cc4)c[nH]c3=O)CCOCC2)cc1	311
COc1ccc2[nH]c3c(c2c1)CCNC3=O	-89*
Cc1nc(-c2ccccc2)c(NC(=O)c2ccccc2)s1	12
O=C(Cc1csc(NCC2CCCO2)n1)Nc1ccccc1 (configuration not stated)	26
CCOc1ccc(S(=O)(=O)c2ccc(Cl)cc2)cc1	16
COc1ccccc1-c1ccccc1[C@@H]1[C@@H](C#N)N(C(=O)C2CCOCC2)[C@H]1CO	-33
CCc1ccc(-c2noc(-c3c(O)c4ccccc4n(CC)c3=O)n2)cc1	34
Fc1ccc(C2CCNCC2COc2ccc3c(c2)OCO3)cc1 (configuration not stated)	-75*
COc1cccc(-c2nc3cnccn3c2NCCC(=O)NC2CCN(C)CC2)c1	-18
Cc1oc(C2CCN(C(=O)c3ccc(Cl)s3)CC2)nc1C(=O)N1CCSCC1	-61
CC(C)(C)c1ccc(C23OC(=O)C4(CCCC4)C2OC(=O)C32CCCC2)cc1 (configuration not stated)	-73*
O=C(Cn1ncc2c(N3CCCCCC3)ncnc21)NCc1ccc(C(F)(F)F)cc1	-82*
CN(C)S(=O)(=O)c1ccc2c(c1)cc(C(=O)NC1CCCC1)n2Cc1ccncc1	133
O=C(NC12CC3CC(CC(C3)C1)C2)c1cccnc1	6
O=c1cc(Nc2ccc(OC(F)(F)F)cc2)c2ccccc2o1	-102*
O=C(O)c1ccccc1Nc1cccc(C(F)(F)F)c1	-73*!
Cc1cccc(NC(=O)CN2C(=O)CCc3cc(S(=O)(=O)N4CCCCC4C)ccc32)c1C (configuration not stated)	30
SMILES	Tgondii IFNg
CCOCC(=O)N1CCCn2nnc(Cn3cccc3)c2C1	-2
CCOC(=O)N1CCN(C(=O)c2nc(-c3ccc(C)cc3)n3c2CCCCC3)CC1	29
Cc1ncsc1CCN(C)c1nc(-c2cccnc2)nc2c1cnn2C	-35
O=C1CC(c2cccc(Br)c2)c2cc3c(cc2N1)CCC3 (configuration not stated)	-83*
Cc1cc(F)ccc1NS(=O)(=O)c1cc2c3c(c1)CCN3C(=O)CC2	-45
Cc1ccc(NC(=O)c2nnn(Cc3nc(-c4cccc(Cl)c4)oc3C)c2C)c(Cl)c1	-3
CCOC(=O)c1nc(N2CCN(c3cccc(Cl)c3)CC2)c2ccccc2n1	-29
CCc1[nH]c2ccc(CNc3nccc(N4CCCC(O)C4)n3)cc2c1C (configuration not stated)	5
O=C(c1cc2cccnc2n(Cc2ccc(F)cc2)c1=O)N1CCN(Cc2ccccc2)CC1	-30
CN1CCN(CCOc2ccc(C(=O)O)cc2)CC1	63
COc1cc(C(=O)O)ccc1NC(=O)[C@@H]1N[C@@H](CC(C)(C)C)[C@](C#N)(c2ccc(Cl)cc2F)[C@H]1c1cccc(Cl)c1F	-80*
COc1ccc(C#Cc2cccc(-c3nc(C(=O)N4CCN(Cc5ccccc5)CC4)cc4c3[C@@H](CCO)N(S(=O)C(C)(C)C)C4)c2)cc1OC (some centres not stated)	-48
O=C(Cn1ncc2c(N3CCN(c4ccccc4)CC3)ncnc21)Nc1ccc2c(c1)OCCO2	-32
O=C(O)CSc1nnc(Cc2ccncc2)n1-c1cccnc1	16
CCc1nc(C)sc1C(=O)NCc1cnn2ccccc12	107
CCn1ncc(CN(C)Cc2cnc3c(-c4ccccc4)cnn3c2)c1C	2
O=C(Nc1ccc(N2CCCCC2)cc1)c1ccccc1Cl	199
CCOC(=O)c1nc(N(CC)c2ccccc2)c2ccccc2n1	14
CCn1c(C2CCN(C(=O)c3ccc(-c4ccn[nH]4)cc3)CC2)nn(C)c1=O	1
CCOC(=O)c1cnc2c(-c3ccccc3)c(C(F)(F)F)sc2c1N1CCOCC1	-93*
